Screening results: PubChem BioAssay, Broad Institute
aSyn UTR act: Activators working through SNCA 5'UTR binding (MLPCN); alpha-synuclein 5'UTR reporter, activators screen; activity score, % (tested at 7.5 µM), hits read low; 7.1% of 300,000 active; AID 1814; in the data active means activity score below about -60%
* hit, by the source's call. Not all results are given here.

SMILES	aSyn UTR act
O=C1N=C(N2CCOCC2)S/C1=C/c1cc2c(cc1[N+](=O)[O-])OCO2	-67*
COCCCNC(=O)c1ccc(Cn2c(=O)c3ccccc3n(Cc3ccccc3C#N)c2=O)cc1	55
Cc1cccc(Nc2ncnc3ccccc23)c1	-98*
Cc1ccc(C(=O)CCNc2ccc(Br)cc2)o1	-99*
O=C(N/N=C/c1ccc[nH]1)c1sc2ccccc2c1Cl	-105*
CS(=O)(=O)c1nc(S(=O)(=O)c2ccc(Cl)cc2)c(N2CCC3(CC2)OCCO3)s1	-156*
Cc1ccc(NC(=O)c2noc3c2CCc2ccccc2-3)cc1	-205*
Cc1cccc(NC(=O)C(=O)NCC2CCCO2)c1 (configuration not stated)	-92*
O=C(COc1ccc(Br)cc1Br)NC1CCCC1	-113*
Cc1ccc(C)c(OCC(=O)Nc2c[nH]c(=O)[nH]c2=O)c1	81
Fc1ccc(-c2nnc(CSc3nnc4ccccn34)o2)cc1	-116*
O=C(N/N=C/c1ccccn1)c1ccc(N/N=C/c2ccccn2)cc1	-132*
COc1cc2c(cc1OC)-c1c(OC)c(OC)cc3ccnc(c13)C2=O	110
O=C(Nc1ccc(Nc2ccccc2)cc1)c1ccccc1F	-174*
NC(=O)COc1ccc(-c2noc(COc3ccccc3[N+](=O)[O-])n2)cc1	-84*
Cc1cc(/C=C2\SC(N)=NC2=O)c(C)n1-c1ccc(F)cc1	-62*
CC(C)C(=O)Nc1ccc(NC(=O)c2ccco2)cn1	-86*
Cc1ccc(NC(=O)CCc2c(C)nn(-c3ccc(N4CCCCC4)nn3)c2C)cc1F	-85*
O=C(Nc1nc2c(Cl)cccc2s1)c1ccc(Br)o1	-131*
Cn1c(SCc2ccccc2F)nc2cccnc21	-101*
CC(=O)c1cccc(NC(=O)N2CCc3ccccc3C2)c1	-171*
COc1ccc2nc(NC(=O)CSC3=NCCS3)sc2c1	-88*
CCOC(=O)C1(Cc2cccc(OC)c2)CCCN(C(=O)c2cc(C)on2)C1 (configuration not stated)	-110*
COc1ccc2nc(NC(=O)CSCC(=O)Nc3cc(C)on3)sc2c1	-101*
COc1cc(C=O)ccc1OCc1ccc(Cl)nc1	-106*
SMILES	aSyn UTR act
O=[N+]([O-])c1cccn2cc(-c3ccc(Br)cc3)nc12	-315*
COc1ccc(C/C(=N\O)c2ccc(OC)cc2)cc1	-89*
N#C/C(=C(/O)c1cccs1)c1nc2ccccc2[nH]1	-102*
Nc1ccc(S(=O)(=O)Nc2nccc(/C=C/c3ccccc3F)n2)cc1	-65*
COc1ccc(/C=C/c2ccc3cccc(O)c3n2)c(OC)c1OC	-92*
O=C(c1ccc(Cl)cc1)c1cc([N+](=O)[O-])ccc1N1CCOCC1	118
COCCn1c(C)cc(C(=O)CSc2nc3ccccc3c(=O)[nH]2)c1C	-152*
COc1ccc2[nH]c3c(=O)n4c(nc3c2c1)SCCC4	-92*
O=C(CNC(=O)c1ccccc1)OC1CCCCC1	-98*
O=C(Nc1ccccc1)Nc1ccc2ocnc2c1	-117*
Cc1ccnc(SCC(=O)N2CCc3ccccc32)n1	-87*
C=CCOc1ccc(CNc2nccs2)cc1	-74*
CC1(C)Cc2c(sc(NC(=O)c3ccco3)c2C#N)CO1	-100*
COc1ccc(NC(=O)c2sccc2C)cn1	-115*
C=C(C)Cn1cnc2c(oc3nc4c(cc32)CCCC4)c1=O	-85*
Cc1nnc(SCc2nc3ccccc3s2)n1-c1ccccc1	-195*
CC(=O)c1ccc(N/N=C2/CCCNC2=O)cc1	-74*
CCc1ccc(C2=NN(C(C)=O)C(c3ccco3)C2)cc1 (configuration not stated)	-202*
c1cnc(SCCOc2ccc3c(c2)CCC3)nc1	-111*
CCCCN1CCc2c([nH]c3c(C)cccc23)C1=O	-150*
CCOC(=O)c1cccc(OS(=O)(=O)Cc2ccccc2)c1	-63*
Cc1csc(NC(=O)c2cn3ccccc3n2)n1	82
Clc1ccc(-c2cnc3n2CCC3)cc1	-103*
CC1CCN(C(=O)CSCC(=O)Nc2nc(-c3cccs3)cs2)CC1	-89*
CSc1nc2ccc(NC(=O)c3cc4ccccc4o3)cc2s1	-126*
SMILES	aSyn UTR act
CCCCCCCCCCn1c2c(c(=N)c3c1CCC3)CCC2	71
COc1ccc(NC(=O)c2cc(-c3ccccc3)on2)cc1	-77*
Oc1ccccc1CNc1ccc(OC(F)(F)F)cc1	-72*
O=C1CCCN1CCCNc1ncnc2c1cnn2-c1ccc(Cl)cc1	-152*
O=C1CC(c2ccc3c(c2)OCCO3)Oc2ccccc21 (configuration not stated)	-209*
O=C(O)c1ccc(/C=N/N2CCN(c3ccccc3)CC2)cc1	-207*
CS(=O)(=O)N1CCc2cc(C(=O)OCC(=O)c3ccccc3)ccc21	-138*
Cc1cc(/C=N/Nc2ccc([N+](=O)[O-])cn2)c(C)n1-c1ccccc1	-137*
Cc1cc(C)nc(Sc2ccc3nnnn3n2)n1	-72*
N#Cc1cc2ccc(N3CCOCC3)cc2cc1C#N	-73*
CC(=O)c1ccc(NC(=O)N2CCc3ccccc3C2)cc1	-87*
O=C(/C=C/Nc1ccc([N+](=O)[O-])cc1Br)c1cccc2ccccc12	-163*
CC(=O)Nc1cccc(NC(=O)c2oc3ccccc3c2C)c1	-272*
Cc1cccc(Nc2nnc(SCC(=O)Nc3cccc(S(=O)(=O)N4CCCCC4)c3)s2)c1	-152*
Nc1cc(Nc2ccc(Br)cc2)nc(N)n1	-149*
Cc1noc(C)c1COc1ccc(C(=O)Nc2ncccc2O)cc1	-67*
COc1ccc(-c2nnn(Cc3ccccc3)n2)cc1	-168*
COc1ccc(CCNC(=O)C2CC(c3ccc([N+](=O)[O-])cc3)=NO2)cc1 (configuration not stated)	-69*
CC(=O)Nc1cccc(C(=O)N/N=C/c2ccc(F)cc2)c1	-115*
O=C(Nc1ccc(-c2nc3ccccc3o2)cc1)c1ccc2c(c1)OCO2	-66*
Cc1cccc(-c2nsc(SCC(=O)N3CCCC3)n2)c1	-140*
CCCN(CCC)c1ccc(/C=C/c2ccc3cc(OCC)ccc3n2)cc1	-112*
CC(=O)C1=C(C)NC(SCC(=O)c2ccccc2)=C(C#N)C1c1ccco1 (configuration not stated)	-162*
Cc1ccc(-c2nc3ccccc3s2)cc1NC(=S)NC(=O)c1cccc2ccccc12	-97*
